The record followed here is paper PMC4336329 (PLoS ONE, 2015).

Screen size: about 310,000 compounds; about 14,000 (4.5%) showed an effect of 50% or more. Effects have a minus sign here. For the sample, strong results were picked, then their nearest neighbours and some compounds at random.
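Note: peak tail current of the secondary pulse compared with the same well before compound.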

The target in this test is human ether-à-go-go-related gene (hERG) potassium channel (human, UniProt Q12809). The experiment in a line: primary screen, population patch clamp on CHO cells stably expressing hERG; higher = less effect of the substance.
Sequence of human ether-à-go-go-related gene (hERG) potassium channel (Q12809 whole entry, looked up): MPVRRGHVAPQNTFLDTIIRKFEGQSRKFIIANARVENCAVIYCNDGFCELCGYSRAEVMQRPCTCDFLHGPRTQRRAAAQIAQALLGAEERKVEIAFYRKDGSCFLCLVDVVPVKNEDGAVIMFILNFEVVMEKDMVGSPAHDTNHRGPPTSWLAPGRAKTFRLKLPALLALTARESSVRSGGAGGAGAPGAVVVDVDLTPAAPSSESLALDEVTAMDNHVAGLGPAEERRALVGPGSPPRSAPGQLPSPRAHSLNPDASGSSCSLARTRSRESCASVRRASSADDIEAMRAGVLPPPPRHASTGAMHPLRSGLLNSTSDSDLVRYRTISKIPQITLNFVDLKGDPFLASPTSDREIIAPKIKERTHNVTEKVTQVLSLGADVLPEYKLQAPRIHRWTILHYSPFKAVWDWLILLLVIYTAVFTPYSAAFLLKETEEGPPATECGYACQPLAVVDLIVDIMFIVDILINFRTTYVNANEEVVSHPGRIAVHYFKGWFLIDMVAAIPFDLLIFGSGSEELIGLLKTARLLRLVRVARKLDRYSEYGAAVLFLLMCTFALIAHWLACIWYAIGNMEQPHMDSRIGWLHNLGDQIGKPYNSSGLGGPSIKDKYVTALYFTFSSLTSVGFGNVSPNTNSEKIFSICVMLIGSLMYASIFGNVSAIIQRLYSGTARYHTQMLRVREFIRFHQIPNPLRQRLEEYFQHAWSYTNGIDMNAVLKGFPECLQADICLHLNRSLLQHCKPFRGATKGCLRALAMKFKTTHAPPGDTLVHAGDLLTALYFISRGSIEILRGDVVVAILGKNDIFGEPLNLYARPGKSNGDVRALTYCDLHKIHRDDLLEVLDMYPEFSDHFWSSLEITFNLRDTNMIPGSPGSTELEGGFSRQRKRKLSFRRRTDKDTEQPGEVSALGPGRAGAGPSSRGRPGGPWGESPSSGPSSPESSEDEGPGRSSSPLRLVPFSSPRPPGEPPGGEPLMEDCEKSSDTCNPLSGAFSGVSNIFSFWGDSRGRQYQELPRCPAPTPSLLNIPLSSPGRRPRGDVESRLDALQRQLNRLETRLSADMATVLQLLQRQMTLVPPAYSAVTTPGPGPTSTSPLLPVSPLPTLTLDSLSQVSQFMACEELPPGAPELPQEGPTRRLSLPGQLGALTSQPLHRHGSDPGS
For the compound `CCCc1cc(=O)[nH]c(SCC(=O)c2cc(C)n(CC(F)(F)F)c2C)n1`, the “hERG current change (%, negative = inhibition) at 10uM” value was found to be 7.55%.
In the case of `Cc1ccc(COCCN2CCN(S(=O)(=O)c3ccc(C)cc3)CCC2=O)cc1` it was 6.17%; in that of `CC(=O)Nc1ccc([N+](=O)[O-])cn1`, 24.4%; in that of `CCCCP(=O)(CCCC)Cc1ccccc1O`, 13.9%.
The same measure for `COc1ccc(S(=O)(=O)N2CCN(C/C=C/c3ccccc3)CC2)cc1F`: -30.1%; for `Cc1cc(C)n(C(=O)c2cccc(S(=O)(=O)N3CCCC3)c2)n1`: 6.46%.
The same measure for `O=S1(=O)C=CC(Nc2cccc(Cl)c2)C1` (stereo not shown): 16.7%; for `Cc1c(C)c2ccc(OC(C)C(=O)NCCCn3ccnc3)c(C)c2oc1=O` (stereo not shown): -6.05%; for `O=C(c1ccccc1C(=O)N1CCN(c2ccccc2F)CC1)N1CCN(c2ccccc2F)CC1`: -31%.
For the compound `CC(/C=N/NC(=O)c1nnn(-c2nonc2N)c1C(C)C)=C\c1ccco1`, the “hERG current change (%, negative = inhibition) at 10uM” value is 8.07%.
With `CC(C)CCCN1C(Nc2ccccc2)=NC[C@@H]1CC(C)C`, the “hERG current change (%, negative = inhibition) at 10uM” value is recorded as -60.1%.
In the case of `COc1cccc(-c2nn(C)c3sc(C(=O)NCCCN(C)Cc4ccccc4)cc23)c1` it was -52.2%; in that of `Cc1ccc(Cn2c(Sc3nccc(C)n3)nc3c2c(=O)[nH]c(=O)n3C)cc1`, -8.13%.
Turning to `O=C(NCC(c1cccnc1)N1CCN(c2ccccc2)CC1)Oc1ccccc1` (stereo not shown), the “hERG current change (%, negative = inhibition) at 10uM” value was -19.2%.
The same measure for `N#Cc1ccc(C(=O)N2CCN(S(=O)(=O)c3ccc(Br)s3)CC2)cc1`: -63.5%.
The same measure for `O=C(CCS(=O)(=O)Cc1ccccc1)N1CCN(c2ccccc2)CC1`: -7.79%.
On to `O=C1NC(=O)/C(=C\c2ccc(OCc3cccc(C(=O)O)c3)c(Cl)c2)N1`, for which the “hERG current change (%, negative = inhibition) at 10uM” value was determined as 20.1%.
In the case of `Cc1ccc2nc(Nc3ccccc3O)nc(-c3ccccc3)c2c1` it was 14.3%; in that of `O=C(Nc1ccc(Cl)cc1Cl)C1CCC(=O)N1Cc1ccccc1Cl` (stereo not shown), -2.67%; in that of `CC(C)[C@@H]1NC(=O)c2cc([N+](=O)[O-])cc(I)c2OCC[C@@H](C(N)=O)NC(=O)[C@H](CCC(=O)O)NC1=O`, 2.02%.
The same measure for `COCCCN=Cc1c(C)[nH]n(-c2ccc(Br)cc2Br)c1=O`: 20.4%; for `O=C(Cn1cnnn1)Nc1cccc(S(=O)(=O)N2CCCCC2)c1`: 18.2%.
Turning to `C[C@@H](NC(=O)c1[nH]cnc1C(=O)Nc1nccs1)c1ccccc1`, the “hERG current change (%, negative = inhibition) at 10uM” value is -3.32%.
The same measure for `CC1CCCCN1Cc1c(O)ccc2c(=O)c(-c3ccccc3)coc12` (stereo not shown): -38.2%; for `CN(C)c1ccc(NS(=O)(=O)c2ccc(-c3csnn3)cc2)cc1`: 13.1%; for `COc1cccc(NC(=O)CN(C)C(C)C(=O)Nc2ccc(S(=O)(=O)N3CCCC3)cc2)c1` (stereo not shown): -0.933%.
The same measure for `O=C(CN1CCOCC1)Nc1cccc(C(=O)Nc2cccc(C(F)(F)F)c2)c1`: -40.1%.
In the case of `O=C(COc1ccc(Br)cc1)NNC(=O)c1ccc(-n2cncn2)c([N+](=O)[O-])c1`, the “hERG current change (%, negative = inhibition) at 10uM” value was -61%.
The same measure for `CCN(CC)CCn1c(NCc2cccc(OC)c2)nc2ccccc21.Cl`: -57.8%; for `CC(C)CN(C(=O)CN(C)C(=O)Cc1ccccc1Cl)c1c(N)n(CC(C)C)c(=O)[nH]c1=O`: 20.7%; for `O=C(Nc1ccn(Cc2c(F)c(F)cc(F)c2F)n1)c1ccc(COc2cc(Cl)ccc2Cl)o1`: 6.83%.
Turning to `Cc1ccc(NP(=O)(c2ccccc2)c2nc3ccccc3s2)cc1` (stereo not shown), the “hERG current change (%, negative = inhibition) at 10uM” value was 3.27%.
The same measure for `Fc1ccc(Cn2nnnc2C(c2cccs2)N2CCN(C3CCCCC3)CC2)cc1` (stereo not shown): -66.4%; for `O=C(COc1coc(CN2CCN(c3ccc(F)cc3)CC2)cc1=O)NC1CCCC1`: -53.1%.
The same measure for `S=C(NCCc1cnc[nH]1)NC1CCCC1`: 23.2%; for `COc1ccccc1N1CCN(CCCNC(=O)C2CCCN(c3ncnc4c3nc3n4CCCCC3)C2)CC1` (stereo not shown): -40.3%.
The same measure for `O=c1cccc2n1C[C@@H]1C[C@@H]2CN(CC(O)c2ccc([N+](=O)[O-])cc2)C1` (stereo partly shown): -49%.
As to `CN(C)CCn1c2c(c(SCC(=O)Nc3ccccc3)nc1=O)CCCC2`, the “hERG current change (%, negative = inhibition) at 10uM” value is -26.7%.
`COc1ccc(SCCN2CCN(CC(C)C)CCC2=O)cc1`: the “hERG current change (%, negative = inhibition) at 10uM” value was -42.9%.
The same measure for `CCOC(=O)C1CCCc2c1[nH]c1c(C(=O)O)cccc21` (stereo not shown): 13.3%; for `CC(C)CCN1C(Nc2ccccc2)=NC[C@@H]1CC(C)C`: -33.4%; for `COc1ccc(NC(=O)c2cc([N+](=O)[O-])ccc2N2CCCC2)cc1`: -1.73%.
As for `COCCN(CCOC)c1nc(-c2ccccc2)nc2ccccc12`, the “hERG current change (%, negative = inhibition) at 10uM” value is given as -68.2%.
Regarding `CC1CCN(CCn2c(=S)[nH]c3cc4c(cc3c2=O)OCO4)CC1`, the “hERG current change (%, negative = inhibition) at 10uM” value is listed as -27.4%.
In the case of `CCOc1ccc(/C=N/Nc2nc(N3CCCC3)nc(N3CCCC3)n2)cc1OC` it was -12%.
The same measure for `COc1ccc(-c2nc3cccc(C)n3c2NCc2ccco2)cc1OC`: -42.2%.
In the case of `O=C(NCc1cccnc1)c1cccc2c1C(=O)N(C1CCCCC1)C2` it was -15.3%.
In the case of `Cl.O=C(COc1ccc(Cl)cc1)NC1CN2CCC1CC2` (stereo not shown), the “hERG current change (%, negative = inhibition) at 10uM” value came to -35.1%.
As to `O=C1CC2(CCN(S(=O)(=O)c3ccccc3)CC2)Oc2ccccc21`, the “hERG current change (%, negative = inhibition) at 10uM” value is on record as -84.6%.
In the case of `Cc1ccc(-c2csc(NC(=O)CN3CCC(C(N)=O)CC3)n2)cc1` it was 8.38%.
In the case of `COc1ccc(C(O)c2coc3ccc(O)c(CN(C)C)c23)cc1` (stereo not shown) it was -47.9%.
In the case of `Cc1ccc(S(=O)(=O)c2cn(Cc3ccc(F)cc3)c3cc4c(cc3c2=O)OCO4)cc1` it was -55%; in that of `Cc1ccc2cccc(S(=O)(=O)N3CCN(c4cccc(Cl)c4)CC3)c2n1`, -2.91%; in that of `COc1ccc(C(CCNCc2ccc(N(C)C)cc2)c2ccccc2)cc1` (stereo not shown), -72.2%.
Regarding `COc1ccc(-c2cc(=O)oc3cc(OC(C)C(=O)NCc4ccccn4)ccc23)cc1` (stereo not shown), the “hERG current change (%, negative = inhibition) at 10uM” value is on record as -54.8%.
On to `O=C(CNC(=O)c1ccc(Br)o1)NCc1ccccc1Cl`, for which the “hERG current change (%, negative = inhibition) at 10uM” value is 1.15%.
In the case of `CN(C)CCOc1ccccc1-c1ccccc1.O=C(O)C(=O)O` it was -4.52%.
The same measure for `CCCCN(C)CCNC(=O)CN1C(=O)CSc2ccc(S(=O)(=O)N3CCCC3)cc21`: -3.28%; for `CC(NC(=O)c1ccccc1C(=O)O)c1ccc(-n2ccnc2)cc1` (stereo not shown): 16%.
In the case of `O=C(CCCCn1c(=O)c2ccccc2n(Cc2ccc(F)cc2Cl)c1=O)NCc1ccco1` it was -5.07%.
Turning to `COc1cc(C)ccc1OCCOCCOc1ccc([N+](=O)[O-])cc1`, the “hERG current change (%, negative = inhibition) at 10uM” value is reported as -54.8%.
